In PubChem BioAssay AID492998 (Southern Research Specialized Biocontainment Screening …, 2010):
In all, about 2,300 compounds went through this assay and about 550 (24%) were called active. How the calls were made is not given here. The list is a sample of the results. Measured potencies and affinities stand elsewhere.

Test: Vero E6 cell cytotoxicity, dose response, cytotoxicity control for non-replicating M. tuberculosis project, secondary assay (AID 492998)
Details: series mostly up to 20 µM

Row | SMILES | outcome
1 | O=C1NC(Cc2c[nH]c3ccccc23)C(=O)N1CCOc1ccccc1 (stereo not drawn) | inactive
2 | CCOc1ccc(/C=N/OCC(=O)Nc2ccc3c(c2)OCO3)cc1 | inactive
3 | COc1cccc(OCC(=O)NNC(=O)c2cccs2)c1 | inactive
4 | CCC(=O)N/N=C/c1ccc(-c2ccc(Cl)cc2)o1 | inactive
5 | Cc1ccc(CO/N=C/c2c(O)cc(C)oc2=O)cc1 | inactive
6 | Cc1ccc(NC(=O)C2COc3ccccc3O2)nc1 (stereo not drawn) | inactive
7 | O=C1NC(=S)S/C1=C\c1ccc(SCc2ccco2)o1 | inactive
8 | O=C(C/C=N\OCc1ccc([N+](=O)[O-])cc1)Nc1ccccc1 | inactive
9 | C/C(=N\Nc1nc2ccccc2[nH]1)c1ccc(N2CCOCC2)cc1 | inactive
10 | CCCc1cc(=O)n2[nH]c(C)c(-c3ccccc3)c2n1 | inactive
11 | CC(C)[C@H](NC(=O)c1ccc(Br)cc1)C(=O)NC1CCCCC1 | inactive
12 | O=C(c1cc([N+](=O)[O-])cc([N+](=O)[O-])c1)N(Cc1nnc(-c2ccccc2Cl)o1)C1CC1 | inactive
13 | CC(=O)N1CCN(C(=O)CC2OC(=O)c3ccccc32)CC1 (stereo not drawn) | inactive
14 | Cc1c(Cl)cccc1-c1ccc(CNCc2ccccn2)o1 | inactive
15 | Cc1ccsc1C(=O)OCC(=O)NCCC1=CCCCC1 | inactive
16 | COCCn1c(C)cc(C(=O)COC(=O)c2ccc(Br)o2)c1C | inactive
17 | COc1cc(/C=C2/C(=O)NN(c3cccc(F)c3)C2=O)ccc1OC(=O)c1ccco1 | inactive
18 | CC(C)(C)OC(=O)N/N=C\c1ccc([N+](=O)[O-])s1 | inactive
19 | O=C(Nc1ccc(Cl)c(Cl)c1)O/N=C/c1ccncc1 | inactive
20 | CCCCN(C/C=C/c1ccccc1OC)Cc1ccccc1 | inactive
21 | CCCOC(=O)c1ccc(NC(=O)c2ccc(Br)o2)cc1 | inactive
22 | COc1ccc(-c2nc(C=O)cs2)cc1 | inactive
23 | Cc1cccc(NC(=O)COc2ccc(Br)cc2)n1 | inactive
24 | COc1cccc(NC(=O)c2cc3ccccc3oc2=O)c1 | inactive

Row | SMILES | outcome
25 | Cc1ccc(C(=O)c2cncc(Br)c2)cc1 | inactive
26 | CC(=O)Oc1ccc(/C=C2\N=C(C3CCCCC3)OC2=O)cc1 | inactive
27 | CCCCOc1ccc(-c2nnn(C(C)C(=O)OCC)n2)cc1 (stereo not drawn) | inactive
28 | Clc1ccc(N=c2ssnc2Cl)nc1 | inactive
29 | COc1ccccc1N1CCN(C(=O)c2ccc([N+](=O)[O-])s2)CC1 | inactive
30 | O=C(c1ccc([N+](=O)[O-])s1)N1CCN(c2cccc(Cl)c2)CC1 | inactive
31 | Cc1ccccc1N1CCN(Cc2ccc([N+](=O)[O-])o2)CC1 | inactive
32 | O=[N+]([O-])c1ccc(CN2CCN(c3ccccc3Cl)CC2)o1 | inactive
33 | CCOC(=O)COc1ccc2c(=O)c(-c3ccccc3OC)coc2c1 | inactive
34 | COc1ccc(OCCOC(=O)CCS(=O)(=O)c2ccc(C)cc2)cc1 | inactive
35 | C=CCN(CC=C)CC(=O)Nc1ccc(S(N)(=O)=O)cc1 | inactive
36 | O=C1N/C(=N\c2ccccn2)SC1Cc1ccc(Cl)cc1 (stereo not drawn) | inactive
37 | COc1ccc(OCCSc2nnc(Cc3cccc4ccccc34)n2N)cc1 | inactive
38 | CC1=CC2=NC(=O)/C(=C\c3ccc(OC(=O)c4ccco4)cc3)C(=N)N2O1 | inactive
39 | Cn1[nH]c(-c2ccccc2)c(/C=N/O)c1=O | inactive
40 | CS/C(Nc1cc(Cl)ccc1Cl)=C(/C#N)C(=O)c1ccco1 | inactive
41 | COc1ccc(N2C(=O)C(F)(F)C2c2cccc(F)c2)cc1 (stereo not drawn) | inactive
42 | O=C(N/N=C/C=C/c1ccccc1)c1ccncc1 | inactive
43 | O=C(NN=C(Cc1ccccc1)Cc1ccccc1)c1ccncc1 | inactive
44 | O=C(CN1CCN(c2ccccc2)CC1)Nc1nnc(-c2ccccc2)s1 | inactive
45 | Cc1ccc(C(=O)COC(=O)c2cccs2)cc1 | inactive
46 | CCCCCn1nnc2c(=O)oc3ccccc3c21 | inactive
47 | CCOc1ccc(NCC(=O)c2ccc(C)cc2)cc1 | inactive
48 | CCc1ccc(C2=C/C(=C/c3cccnc3)C(=O)O2)cc1 | inactive

Row | SMILES | outcome
49 | O=C(NN=C1C2CC3CC1CC(Cl)(C3)C2)c1cccs1 | inactive
50 | CC(C)(C)c1ccc(NC(=O)COc2ccc(-n3ccnc3)cc2)cc1 | inactive
51 | Cn1c(-c2cccc([N+](=O)[O-])c2)cnc1NCc1cccc(F)c1 | inactive
52 | Cc1cc(Cl)ccc1OC(C)C(=O)Nc1ccc([N+](=O)[O-])cn1 (stereo not drawn) | inactive
53 | Cc1ccc(C)c(NC(=O)c2cc([N+](=O)[O-])cc([N+](=O)[O-])c2)c1 | inactive
54 | O=C(C/C=N\OCc1ccc([N+](=O)[O-])cc1)Nc1ccc(F)cc1F | inactive
55 | Cc1cc(C)cc(OC(=O)CCN2C(=O)c3ccccc3C2=O)c1 | inactive
56 | O=C1c2ccccc2C(=O)N1CCOc1ccc(F)cc1 | inactive
57 | O=c1oc2ccccc2c(Nc2ccccc2O)c1[N+](=O)[O-] | inactive
58 | CCOc1ccc(NC(=O)c2nnn(CC(=O)Nc3ccccc3OC)c2N)cc1 | inactive
59 | O=C(c1cc2ccccc2o1)N1CCN(Cc2ccccc2)CC1 | inactive
60 | C/C(=N\NC(=O)c1ccc([N+](=O)[O-])c(C)c1)c1ccccc1Cl | inactive
61 | C/C(=N\NC(=O)c1ccccc1)c1nc2ccccc2n1C | inactive
62 | COc1cc(/C=N/N(C)C)ccc1OC(=O)c1cccs1 | inactive
63 | Clc1ccc(SCCCCn2ccnc2)cc1 | inactive
64 | Cc1cc(Cl)cc(C)c1OCCCCn1ccnc1 | inactive
65 | Cc1ccc(CCC(=O)Nc2ccccc2F)s1 | inactive
66 | O=C(COC(=O)c1ccccc1)NCc1cccs1 | inactive
67 | O=C(CCc1ccc(Oc2cc([N+](=O)[O-])cc([N+](=O)[O-])c2)cc1)N1CCCCC1 | inactive
68 | CSc1nn(-c2ccc(C(=O)OCC(=O)NC(=O)NC(C)C)cc2)c(=S)s1 | inactive
69 | CCN1C(=O)CC(N2CCC(c3nc4ccccc4[nH]3)CC2)C1=O (stereo not drawn) | inactive
70 | O=C(COC(=O)c1ccccc1)NC12CC3CC(CC(C3)C1)C2 | inactive
71 | CC(NCCCOc1cccc2ccccc12)c1ccccc1 (stereo not drawn) | inactive
72 | CCOC(=O)C1CSC(CC(=O)Nc2ccc(Cl)c(Cl)c2)C(=O)N1 (stereo not drawn) | inactive

Row | SMILES | outcome
73 | O=C(C/C=N\OCc1ccc([N+](=O)[O-])cc1)Nc1ccc(Cl)cc1 | inactive
74 | CCOc1ccc(C(=O)Nc2ccc(N3CCN(C)CC3)cc2)cc1Br | inactive
75 | NC(=O)c1ccc(-c2ccc(Br)cc2)o1 | inactive
76 | O=C(Nc1cccnc1)c1ccc(-c2ccc(Cl)cc2)o1 | inactive
77 | O=C(Nc1nccs1)c1ccc(-c2ccc(Cl)cc2)o1 | inactive
78 | O=C(CN1CCC(Cc2ccccc2)CC1)NC(=O)NC1CCCCC1 | inactive
79 | Cc1ccc2[nH]c3c(c2c1)CCCC3NCCO (stereo not drawn) | inactive
80 | Cc1ccc(-c2nnc(-c3ccccc3)o2)cc1 | inactive
81 | c1ccc(-c2n[nH]c(-c3ccccn3)n2)nc1 | inactive
82 | CCOC(=O)N1CCC(NC(=O)C2CCN(c3nc(-c4ccc(OC)cc4)no3)CC2)CC1 | inactive
83 | COc1cccc(OC(=O)c2cc3ccccc3oc2=O)c1 | inactive
84 | CCOC(=O)Cn1cc(C#N)c2cccc(CC)c21 | inactive
85 | Cc1ccc(S(=O)(=O)NCC(=O)OCCOc2cccc(Cl)c2)cc1 | inactive
86 | Cc1cccnc1NC(=O)C1COc2ccccc2O1 (stereo not drawn) | inactive
87 | O=C(OCc1nnc(-c2ccccc2)o1)c1cc([N+](=O)[O-])ccc1Cl | inactive
88 | CC(C)OC(=O)c1c2c(n3ccccc13)C(=O)c1ccccc1C2=O | inactive
89 | O=C(c1ccc(Br)o1)N1CCC(Cc2ccccc2)CC1 | inactive
90 | O=C(COc1ccc(Br)cc1)Nc1ccc([N+](=O)[O-])cn1 | inactive
91 | O=C(N/N=C/c1coc2ccccc2c1=O)c1ccc(Cl)cc1 | inactive
92 | O=C(OCC(=O)N1CCN(c2ccccc2)CC1)c1ccc(Cl)cc1[N+](=O)[O-] | inactive
93 | COC(=O)C1=C(N)OC2=C(C(=O)CC(C)(C)C2)C1c1cccnc1 (stereo not drawn) | inactive
94 | O=C(OCC(=O)N1CCCC1)c1cc(Br)ccc1Cl | inactive
95 | O=C(N/N=C/c1ccccn1)c1cccc(S(=O)(=O)Nc2ccccc2Cl)c1 | inactive
96 | Cc1ccc2oc(=O)c3cc(C(=O)NCCCN4CCCCCC4)sc3c2c1 | inactive

Row | SMILES | outcome
97 | Cc1cc(C)n2nc(S(=O)(=O)Nc3c(Cl)cccc3Cl)nc2n1 | inactive
98 | CS(=O)(=O)Nc1cccc2cccnc12 | inactive
99 | CC1C/C(=N/NC(=O)c2cccc(F)c2)c2ccc(O)cc2C1 (stereo not drawn) | inactive
100 | CCOCC(=O)Nc1nc2ccc(C)cc2s1 | inactive
101 | Cc1ccc2nc(NC(=O)COC(=O)c3ccc(Br)o3)sc2c1 | inactive
102 | O=C(NNc1nc2ccccc2s1)c1ccc(F)cc1 | inactive
103 | O=C(O)c1ccccc1-c1ccccc1C(=O)Nc1nc2ccccc2s1 | inactive
104 | O=C(Nc1c(F)cc(F)cc1Br)c1cc(-c2ccccc2)on1 | inactive
105 | O=C(Nc1nccs1)c1ccccn1 | inactive
106 | CC1=NN(C(=O)c2ccccc2Cl)C(O)(c2ccccc2)C1 (stereo not drawn) | inactive
107 | CCc1nnc(N/N=C/c2ccc(N3CCC(C)CC3)c([N+](=O)[O-])c2)n1N | inactive
108 | COc1ccc(C(=O)COC(=O)c2ccccc2O)c(OC)c1 | inactive
109 | COC(=O)c1cc(/C=C/c2ccccc2)on1 | inactive
110 | COc1cc(/C=C2/C(=O)NN(c3ccc(Cl)cc3)C2=O)ccc1OC(=O)c1ccco1 | inactive
111 | CC(C)CNc1nc(=S)nc(N(C)C)[nH]1 | inactive
112 | Cc1cccc(NC(=O)COC(=O)CCc2c[nH]c3ccccc23)c1 | inactive
113 | O=C(OCC(=O)N1CCN(c2ccccc2)CC1)c1ccc2ccccc2n1 | inactive
114 | O=[N+]([O-])c1ccc(CN2CCN(c3ccc(F)cc3)CC2)o1 | inactive
115 | CCOC(=O)c1cc(-c2csc(COc3ccccc3Cl)n2)on1 | inactive
116 | O=C(NCCc1ccccc1)c1nc(-c2cccs2)no1 | inactive
117 | COc1cccc2cc(C(=O)NCc3ccc(F)cc3)c(=N)oc12 | inactive
118 | c1cncc(-c2noc(CC3CCCCC3)n2)c1 | inactive
